# USP17 block – inhibitors of human USP17 deubiquitinase. A8MUK1. purified USP17, Ub-rhodamine cleavage fluorescence, 3 h. inhibition, % at 50 µM. 6.5% of 47,000 active
# USP28 inh – human USP28 deubiquitinase inhibition; purified USP28, Ub-rhodamine cleavage fluorescence, 30 min; inhibition, % at 25 µM; 3% of 47,000 active; AID 1645857
# USP10 inh – human USP10 deubiquitinase inhibition. inhibition, % at 20 µM. 1.1% of 47,000 active. purified USP10, Ub-rhodamine fluorescence, 60 min. AID 1645856
# USP30 block – inhibitors of human USP30 deubiquitinase | purified USP30, Ub-rhodamine cleavage fluorescence | Q70CQ3 | inhibition, % at 25 µM | 5.3% of 47,000 active
# USP8 block – inhibitors of human USP8 deubiquitinase; 4.2% of 47,000 active; purified USP8, Ub-rhodamine cleavage fluorescence, 30 min; P40818; inhibition, % at 20 µM
# * hit, by the source's call; x = no result shown. The list is not random: actives were taken first. Their share in the collection is about 14%. Cut-off read from the data, not from the text of the source: active = inhibition above about 30%; inactive = the rest.
SMILES,USP17 block,USP28 inh,USP10 inh,USP30 block,USP8 block
O=C(c1ccn[nH]1)N1CCOCC(Cc2cccc3occc23)C1 (centres undefined),0.6,x,0.9,x,2.8
COc1ccc(Cc2nnc3c4cnn(Cc5ccccc5)c4ncn23)cc1,-0.2,-10.4,8.5,1.1,-0.3
COc1ccc(NC(=O)c2cncc(NS(=O)(=O)c3ccccc3)c2)cc1,0.6,2.4,0.3,-0.7,7.0
CCn1c(=O)n(CC(=O)Nc2ccc3c(c2)OCO3)c(=O)c2ccccc21,6.1,0.0,1.9,6.5,0.7
Fc1ccc(Nc2nc(-c3ccccn3)nc3ccccc23)cc1,39.0*,10.3,3.9,31.4*,-223.4
CCOc1ccc(Nc2cc(C(=O)NCc3ccc(C)cc3)c3ccccc3n2)cc1,52.7*,x,10.6,x,0.7
OC1(c2cccnc2)CCN(Cc2ccccc2F)CC1,-12.8,-6.5,-7.3,-43.8,-13.4
Cc1ccc(-c2csc3ncn(Cc4ccco4)c(=O)c23)cc1,29.7,32.0*,3.8,8.7,-1.3
COc1ccc(-c2nc(C)c(C(=O)NCc3ccc(S(N)(=O)=O)cc3)s2)cc1,56.6*,17.1,8.6,19.1,-71.5
CCN(CC)S(=O)(=O)c1ccc(OC)c(Nc2nc(-c3ccccc3)nc3ccccc23)c1,39.0*,3.0,0.4,-3.0,15.4
O=C(Nc1cccc(C(=O)NC2CC2)c1)c1ccc2c(c1)CC(c1ccccc1)OC2=O (centres undefined),-12.0,8.1,9.8,-0.1,-94.7
CN1CCN(c2ccc(NC(=O)c3ccc(C(F)(F)F)cc3)cn2)CC1,-64.9,-36.3,-2.8,-246.9,-9.5
COc1nn(C)cc1C(=O)N1CCC(C(=O)Nc2ccc(Br)cc2F)CC1,-0.2,45.5*,-0.1,-3.1,-5.4
O=C(c1ccc(OCC2CCN(C(=O)c3cccc(F)c3)CC2)cc1)N1CCOCC1,-0.3,0.5,0.0,1.2,-2.1
COc1ccc(S(=O)(=O)N(C)Cc2cccs2)cc1OC,11.4,68.1*,0.0,27.0,15.0
COCCn1c(SCC(=O)Nc2ccc(NC(=O)c3ccco3)c(OC)c2)nc2ccccc2c1=O,-56.7,-9.1,-2.6,-40.8,19.9
CC(Oc1ccccc1Cl)C(=O)Nc1nonc1-c1ccccc1 (centres undefined),16.4,15.6,15.3,27.5,33.0*
Cc1cc(C#N)c2c(C)ccc(C(C)C)cc1-2,2.9,57.9*,4.9,15.2,2.9
COc1ccccc1N1CCN(C(=O)c2ccc3c(=O)n(CCc4ccccc4)c(=O)[nH]c3c2)CC1,20.3,7.8,40.2*,35.4*,29.5
Cn1c(=O)[nH]c(=O)c2c1nc1n(CCc3ccccc3)c(-c3ccccc3)cn21,53.6*,4.6,4.4,49.9*,-22.6
COc1ccc(C)cc1NC(=O)C1CC(=O)NC(Nc2ccc(F)cc2)=N1 (centres undefined),-3.1,-7.1,-1.9,-0.2,-12.2
CC(Nc1ccccc1N1CCOCC1)C(=O)Nc1cc(C(F)(F)F)ccc1N1CCOCC1 (centres undefined),8.7,2.6,3.2,8.4,16.5
O=C(CSc1nnc(-c2cccnc2)o1)Nc1cccc(Cl)c1,32.9*,15.4,0.1,29.8,1.8
O=C(Nc1sc2c(c1-c1nc3ccccc3[nH]1)CCCC2)c1ccncc1,17.1,-160.4,-6.1,-173.7,31.2*
COc1cccc(NC(=O)Cc2sc(Nc3cc(C)cc(C)c3)nc2O)c1,62.2*,3.7,17.6,0.4,21.6
SMILES,USP17 block,USP28 inh,USP10 inh,USP30 block,USP8 block
COc1cc(NC(=O)COC(=O)C2(c3ccccc3F)CCCC2)cc(OC)c1,14.3,19.1,13.9,41.4*,25.6
c1ccc2c(Cc3nc(-c4ccncc4)no3)cccc2c1,-21.5,85.5*,-5.1,-24.4,0.0
CC1(C)CC(=O)C2=C(C1)Nc1ccccc1N(C(=O)C(F)(F)F)C2c1cccs1 (centres undefined),64.1*,9.9,-3.3,-37.5,89.1*
COc1ccc(CN(C(=O)Cn2nnc(-c3cccc(F)c3)n2)C2CC2)cc1,-4.3,-0.3,0.2,-7.4,6.8
COc1ccc(C2[C@@H]3CCCC[C@]3(O)CCN2CC(=O)Nc2ccccc2)cc1 (some centres undefined),-46.7,-27.6,-6.0,-108.8,-12.3
COc1ccc(-c2cc(C(=O)Nc3cccc(F)c3)c3ccccc3n2)cc1,-55.9,-58.0,-6.1,-239.0,-26.2
Cc1cc(C(=O)Nc2ccc3c(c2)OCCO3)no1,-4.7,63.3*,1.6,-0.1,-1.2
Cc1cccc(N2CCN(C(=O)c3ccc(N4C(=O)C(C)(C)CS4(=O)=O)cc3)CC2)c1,-6.8,-1.0,-0.6,6.4,15.3
CCc1ccc(OCCn2c(CCNC(=O)C3CCCCC3)nc3ccccc32)cc1,5.8,16.8,28.0,27.5,69.4*
O=C(Nc1nc2ccc(F)cc2s1)c1cc(Cl)sc1Cl,2.9,5.4,25.9,-4.1,70.1*
Cc1ccc(CCNC(=O)c2cc(OCc3ccc(C)cc3)nc3ccccc23)cc1,9.6,4.2,2.8,-0.3,-10.2
Cc1nn(-c2ccccc2)c(C)c1C(=O)OCC(=O)N(C)c1ccccc1,11.6,8.1,1.2,16.5,9.2
COc1ccc(N2CCN(c3cc(=O)n(-c4cccc(C(F)(F)F)c4)c(=O)[nH]3)CC2)cc1,9.8,-2.3,1.1,-0.1,23.6
Nc1c2c(nc3cc(Cl)ccc13)CCCC2=O,23.5,-5.6,-2.4,-13.2,44.8*
Cc1ccc(S(=O)(=O)c2cnc(-c3ccccc3)nc2Oc2ccc(Cl)cc2C)cc1,12.1,8.6,3.8,23.9,20.3
O=C(C1CCC1)N1CCC(c2nc3c(nnn3Cc3c(F)cccc3Cl)c(=O)[nH]2)CC1,-4.5,-7.9,2.7,5.9,-0.3
COC1C(CO)O[C@@H](O[C@H](C[C@@]2(C)[C@H](C)CCC(=O)[C@@H]2C)/C(C)=C/Cc2c(O)c(Cl)c(C)c(C=O)c2O)C(O)C1O (some centres undefined),11.2,4.4,-2.6,26.6,2.2
O=c1cc(CN2CCCC2)nc2nc(NCc3ccccc3Cl)[nH]n12,14.5,10.3,-7.7,11.4,13.0
NC(=Nc1nc2ccccc2c(=O)[nH]1)NC(=O)/C=C\C(=O)O,4.7,-6.1,-0.5,-0.1,3.2
CC(=O)Nc1nsc(N2CCC(C(=O)NCc3ccc(F)cc3F)CC2)n1,-0.3,4.0,-2.9,0.1,-0.3
CCN1C(=O)C2(CCN(CC(C)C)CC2)CC12CCN(C(=O)c1cccc(OC)c1)CC2,-19.7,-8.3,-5.7,-36.0,-22.4
O=C(COC(=O)C1(c2ccccc2F)CCCC1)Nc1ccc2c(c1)OCO2,41.0*,20.6,16.4,37.3*,43.8*
COc1cccc(-c2cc(C(=O)Nc3cccc(C(C)=O)c3)[nH]n2)c1,1.6,-31.6,-4.5,-63.8,-13.1
Cc1ccc(NC(=O)CC2C(=O)N(Cc3ccccc3)c3nc4ccccc4n32)cc1 (centres undefined),32.3*,0.0,2.1,2.3,0.7
COCCn1c(SCC(=O)c2ccc(NC(C)=O)cc2F)nc2ccccc21,27.9,18.5,5.6,1.6,31.7*
CC(=O)c1cccc(NC(=O)c2sc(-c3ccccc3)nc2C)c1,18.8,33.4*,1.6,17.0,18.0
Cc1ccc(/C=C/C(=O)Nc2ccc3c(c2)OCCO3)cc1,-7.6,79.6*,10.5,-13.0,-30.3

# Screening results from PubChem.
